Measured values taken from PubChem BioAssay AID488815 (Broad Institute, 2010).
Potency and affinity values are given separately. Inconclusive results are not listed. Entries that show only a call come without a potency. The source made the active and inactive calls. The rule behind the calls is not given here.

Target: CAAX prenyl protease 1 (Saccharomyces cerevisiae (strain ATCC 204508 / S288c)) (UniProt P47154)
Experiment: Ste24 protease inhibitors, dose response, biochemical, S. cerevisiae, plate reader, cherry-pick (AID 488815)

Sequence of CAAX prenyl protease 1 (Saccharomyces cerevisiae (strain ATCC 204508 / S288c)) (P47154 whole entry, looked up): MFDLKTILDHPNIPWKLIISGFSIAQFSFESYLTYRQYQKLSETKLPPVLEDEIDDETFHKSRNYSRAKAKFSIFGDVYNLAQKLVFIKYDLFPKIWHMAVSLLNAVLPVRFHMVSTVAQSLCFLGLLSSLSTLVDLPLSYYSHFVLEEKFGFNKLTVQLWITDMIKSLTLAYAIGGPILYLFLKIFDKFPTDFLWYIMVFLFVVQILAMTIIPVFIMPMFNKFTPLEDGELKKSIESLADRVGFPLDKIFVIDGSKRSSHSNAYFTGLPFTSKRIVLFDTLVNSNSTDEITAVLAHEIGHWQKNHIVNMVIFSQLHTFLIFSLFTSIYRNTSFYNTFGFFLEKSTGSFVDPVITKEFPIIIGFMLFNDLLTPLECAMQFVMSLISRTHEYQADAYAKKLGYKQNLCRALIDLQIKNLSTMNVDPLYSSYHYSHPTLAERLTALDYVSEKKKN

Structure (SMILES) | outcome
Cc1ccc(/C=N/NC(=O)c2nnn(-c3nonc3N)c2C(C)C)o1 | inactive
CN1c2ccc(C=O)c3c(C=O)ccc(c23)N(C)C1(C)C | inactive
CC(C)(C)OC(=O)N1CCC(c2cc(=O)n3[nH]cc(C(=O)Nc4ccc(F)c(Cl)c4)c3n2)CC1 | inactive
COC(C[C@@H]1O[C@@H]1C(=O)[C@@H](C)OCc1ccccc1)OC | inactive
Cc1cccc(-c2nnc(SCc3ccc(C#N)cc3)n2Cc2ccco2)c1 | inactive
CCO[C@@H]1OC(C(=O)N2CCN(Cc3ccccc3)CC2)=C[C@H](c2ccccc2)[C@H]1CCCO | inactive
COc1cccc(-c2cc(C(F)(F)F)n3ncc(S(=O)(=O)c4ccccc4)c3n2)c1 | inactive
O=C1C(Cc2c[nH]c3ccccc23)NC(=S)N1Cc1ccccc1 (stereo not given) | inactive
CCCCOC(=O)Nc1nc(C)c(C(=O)OCC)s1 | inactive
CC(C)CNC(=O)COc1cccc(C(=O)NCc2ccccc2)c1 | inactive
COC(C[C@@H](O)C[C@H](O)[C@H](C)OCc1ccccc1)OC | inactive
COc1cc2ccccc2cc1C(=O)N(CCN(C)C)c1nc2ccc(C)cc2s1 | inactive
COc1ccccc1/C=C/C=N/NC(=O)CN1CCN(S(=O)(=O)c2ccc(C)cc2)CC1 | inactive
CCC1CCCCN1C(=O)NC(=O)c1ccccc1 (stereo not given) | inactive
O=C(CN1CCC(NC(=O)c2ccc(Br)cc2)CC1)NCc1cccs1 | inactive
O=C1CCCC(O)=C1N=Nc1ccc2ncsc2c1 | inactive
O=C1CN(S(=O)(=O)c2ccc([N+](=O)[O-])cc2)CC(=O)N1 | inactive
O=C(c1cnc(Cl)c(Cl)c1)N1CCC(Cc2ccccc2)CC1 | inactive
CCC(COC)NC(=O)CCc1nnc(Cc2cccc(C(F)(F)F)c2)o1 (stereo not given) | inactive
O=C1CCN(Cc2ccccc2)CCN1[C@H](CSc1ccccc1)Cc1ccccc1 | inactive

Structure (SMILES) | outcome
O=C(c1cnc2n(c1=O)CCS2)N1CCN(C(c2ccccc2)c2ccc(Cl)cc2)CC1 (stereo not given) | inactive
CC(Cc1cccs1)NC(=O)Nc1ccc([N+](=O)[O-])cc1 (stereo not given) | inactive
O=C(COC(=O)c1ccc(S(=O)(=O)N2CCCC2)cc1)NCc1ccccc1 | inactive
O=C(Nc1ccccc1-c1nc2ccccc2[nH]1)c1ccc(N2C(=O)CCC2=O)cc1 | inactive
CC(=O)c1c(O)cc(O)c(C(C)=O)c1O | inactive
COC(C[C@H](O)C[C@H](O)[C@@H](C)OCc1ccccc1)OC | inactive
CN(C)S(=O)(=O)c1ccc(NC(=O)/C=C/c2ccccc2Cl)cc1 | inactive
c1cnn(Cc2cnc(N3CCOCC3)s2)c1 | inactive
Cc1cc(C(=O)N[C@H](c2ccccc2)[C@@]2(C)C[C@@H]2[C@@H](C)C(=O)Nc2ccc3ccccc3c2)n(C)n1 | inactive
COc1ccc(Br)cc1C(=O)Nc1cc(C)cc(C)c1 | inactive
C/C(CC1(O)C(=O)Nc2ccccc21)=N\O (stereo not given) | inactive
COc1cccc(-c2nc(C#N)c(N3CCN(C(=O)c4ccco4)CC3)o2)c1 | inactive
CS(=O)(=O)Nc1ccccc1C(=O)NC1CC2CCC1C2 (stereo not given) | inactive
Nc1nnnn1/N=C/c1ccccc1OCc1ccc(Cl)cc1Cl | inactive
NS(=O)(=O)c1ccc(NC(=O)/C=C/c2cn(-c3ccccc3)nc2-c2cccc(Cl)c2)cc1 | inactive
COc1ccc(C(=O)/C=C/c2ccc(OC)cc2OC)c(O)c1 | inactive
O=C(CC1(O)C(=O)N(C/C=C/c2ccccc2)c2ccccc21)c1ccccn1 (stereo not given) | inactive
C#CCNC(=O)C1=C[C@@H](C2CCCCC2)C[C@@H](OCc2ccc(CO)cc2)O1 | inactive
CC1(C)CC2CC(C)(CN2S(=O)(=O)c2ccc(N)cc2)C1 (stereo not given) | inactive
Cc1ccc(NS(=O)(=O)c2ccc(NC(=O)N3CCCCC3)cc2)cc1 | inactive
